Screens deposited in PubChem BioAssay by National Center for Advancing Translational Sciences (NCATS).
Lassa entry inh: Lassa virus entry inhibition; Potency, µM (series often up to 37.9 µM), inactives show at the top dose activity change, negative = inhibition, actives largely listed as inhibitors; 300,000 compounds, 1.2% hits; Lassa virus pseudotype entry inhibition, cell reporter; calls by dose curve; tested in HEK293 cells; note: potency is the fitted concentration of half-maximal effect; nearly all actives have a fitted effect of over 50% in size
Marburg entry inh: blocks Marburg virus binding to or entry into cells. Marburg virus pseudotyped entry inhibition, cell reporter. Potency, µM (titrated, usually from 37.8 µM), without a hit: at the top dose activity change, negative = inhibition, hits mostly inhibitors. 300,000 compounds, 1.8% hits. AID 540276; calls by dose curve; tested in HEK293 cells; note: potency is the fitted concentration of half-maximal effect
Pf growth 48h: inhibits P. falciparum growth in the first generation, 48 h; Potency, µM (titrated, usually from 28.7 µM), for the others: top-dose activity change, negative = inhibition, usual class: inhibitors; 310,000 compounds, 5.9% hits; P. falciparum luciferase growth in erythrocytes, 48 h; note: potency is the fitted concentration of half-maximal effect
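Parasite viability was followed by luminescence of a genomically integrated firefly luciferase. Cultures held 0.1% parasitemia at 2% hematocrit (final), incubated under 5% CO2 at 37 C.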
Pf growth 96h: inhibits malaria parasite growth, 96 h | P. falciparum luciferase reporter growth, 96 h | Potency, µM (highest dose often 28.7 µM), without a hit: at the top dose activity change, negative = inhibition, most hits filed as inhibitors | 320,000 compounds, 6.9% hits; note: potency is the fitted concentration of half-maximal effect
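Delayed-death screen, second-generation endpoint: infected erythrocytes, 2% hematocrit, 0.05% parasitemia final; 96 hours at 37 C, 5% CO2; luciferase detection reagent; luminescence decrease equals reduced growth.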
HCV inh: HCV inhibition | 340,000 compounds, 3.4% hits | Potency, µM (titrated, usually from 41.8 µM), without a hit: at the highest dose activity change, negative = inhibition, most hits filed as inhibitors | AID 651820 | Huh7.5.1 HCVcc-Cre infection, luciferase reporter, 44 h; note: potency is the fitted concentration of half-maximal effect
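Cells (1,000/well) were plated 4 h before compound, then infected with HCVcc-Cre virus (~0.5 moi). After 44 h further culture, infection was read as luciferase luminescence following a 15 min substrate incubation at room temperature.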
HCMV inh: inhibitors of human cytomegalovirus; HFF cells, HCMV-luciferase reporter, 72 h; hits give low values; activity change, negative = inhibition, % at 57.5 µM; 410,000 compounds, 4.5% hits; in the data active = activity change below about -60%; inconclusive = no clear call, values can overlap the other calls; inactive = above about -39%
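Two compound doses tested in HFFs infected with HCMV-luciferase, MOI 1 PFU/cell, 72 h at 37C. Lysate luminescence read with OneGlo; data normalized against buffer-only and 10uM Salinomycin inhibitor controls.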
* = called active by the depositor; i = inactive; ? = inconclusive; . = no result shown; [ ] = another dose, or the depositor's remark. This is a sample that favours compounds with a hit; in the whole collection about 14% have one here. Unless noted, calls come from the whole dose curve; as a rule, active = well fitted inhibition curve with a large enough effect; inconclusive = small, poorly fitted or top-dose-only effect, or another doubt; inactive = no such curve, though single readings can be large or run the other way. % is set by controls: 0 for no effect and ±100 for the full control effect.

SMILES	Lassa entry inh	Marburg entry inh	Pf growth 48h	Pf growth 96h	HCV inh	HCMV inh
O=C(NCc1ccccc1)c1nnc(CS(=O)(=O)c2ccccc2)o1	.	.	?	94%	0%	-18
O=C(CN1CCN(C(=O)c2ccco2)CC1)Nc1ccccc1-c1ccccc1	-29%	?	?	-104%	-17%	-21
COc1cc(C2C(C#N)=C(N)N(c3cccnc3)C3=C2C(=O)CC(C)(C)C3)ccc1O (stereo unspecified)	0%	10%	.	?	3%	-15
COC(=O)C1=C(C)NC(C)=C(C(=O)OC)C(N2C(=O)CCC2=O)C1 (stereo unspecified)	.	.	.	.	.	-85*
O=C(c1ccc(Cl)cc1)C(CN1CCCC1)c1ccccc1 (stereo unspecified)	.	.	-11%	-22%	?	-101*
Cn1c(=O)[nH]c(=O)c2c1nc(N1CCCCC1)n2CC(O)COc1ccccc1 (stereo unspecified)	.	.	-5%	?	17%	1
CCOc1ccc(C(c2c(NC(=O)c3ccccc3)sc(C)c2C)N2CCN(CCO)CC2)cc1 (stereo unspecified)	?	8.9µM*	?	5.2µM*	?	-36
CCCn1c(-c2cc(OC)c(OC)c(OC)c2)nc2c1c(=O)[nH]c(=O)n2Cc1ccccc1	.	?	9.3µM*	?	?	73
Cc1ccccc1CNc1ncnc2c1ncn2[C@@H]1O[C@@H](CO)[C@H](O)[C@@H]1O	.	18%	.	.	.	.
COc1ccc(/C=C/C(=O)NC2CCCCCC2)cc1S(=O)(=O)N1CCOCC1	?	?	?	9.3µM*	-18%	20
CCC(=O)Nc1cccc(-n2nnnc2SCC(=O)NCc2ccco2)c1	?	4%	18%	?	-26%	-19
O=C(Nc1ccc(N2CCCC2)c(S(=O)(=O)Nc2cccc(C(F)(F)F)c2)c1)c1cccs1	?	1.4µM*	?	15µM*	?	?
COc1ccc2nc(NC(=O)C3CCCN(S(=O)(=O)c4cccc5nonc45)C3)sc2c1 (stereo unspecified)	-23%	?	13µM*	88%	?	26
C[n+]1c(/C=C/c2ccc3c(c2)OCO3)ccc2ccccc21	0%[46.1 µM]	?	429%	-18%	9%	-66*
CN(C)S(=O)(=O)c1ccc(Cl)c(NC(=O)CN2CCc3ccccc3C2)c1	?	?	-57%	-61%	?	-64*
Nc1nc(-c2ccccc2)cc(N2CCCCC2)n1	?	?	17%	.	-21%	-63*
C=CCSc1nc2nc(C)cc(C)n2n1	9%	1%	8%	0.33µM*	?	-4
NC(=S)Cc1ccc(Cl)cc1Cl	15%	?	-3%	13%	6%	22
CC(C)(C)OC(=O)NCc1ccc(NC(=O)c2nc[nH]c2C(=O)N[C@@H](Cc2ccccc2)C(=O)OCc2ccccc2)cc1	.	.	8.3µM*	4.1µM*	13%	?
Cc1nc2ccc(Cl)cc2n1C	.	.	.	.	.	-14
CCOC(=O)Cn1c(=NC(=O)c2ccc([N+](=O)[O-])s2)sc2ccccc21	-9%	4%	9.3µM*	3.7µM*	6%	28
CC1CCCN(C(=S)Nc2ccc(S(=O)(=O)N3CCCCC3)cc2)C1 (stereo unspecified)	-14%[46.1 µM]	-22%[46.1 µM]	-6%	-4%	8%	-67*
CC(C)OCCCNC(=O)COc1ccc2oc3c(c2c1)CCCC3	-11%[46.1 µM]	-4%[46.1 µM]	-19%	4.1µM*	-13%	10
COC(=O)N1CCCCC1c1cc(C(=O)Nc2ccccc2Cl)no1 (stereo unspecified)	.	.	.	.	.	31
C[C@H]1C[C@@H](C)C(=O)[C@@H]([C@H](O)CC2CC(=O)NC(=O)C2)C1	.	.	0.033µM*	?	?	-107*
SMILES	Lassa entry inh	Marburg entry inh	Pf growth 48h	Pf growth 96h	HCV inh	HCMV inh
Cc1noc(Cn2c(=O)c3ccccc3n(CC(=O)Nc3cccc(Cl)c3C)c2=O)n1	14%[46.1 µM]	.	.	.	.	-7
OC1CCCN(CC(O)COC(c2ccc(F)cc2)c2ccc(F)cc2)C1 (stereo unspecified)	1%[46.1 µM]	?	2.6µM*	2.1µM*	?	24
Cc1ccc2nc(-c3ccc(NC(=O)COC(=O)c4ccc(Br)o4)cc3)sc2c1	5.6µM*	?	284%	i	14%	41
CC1(c2nnnn2Cc2ccccc2)CCC(=O)N1Cc1cccs1 (stereo unspecified)	.	.	.	.	.	20
CCOC(=O)N1CCN(C(=O)CN(Cc2ccc(Cl)cc2)S(=O)(=O)c2ccccc2)CC1	?	-18%	8.3µM*	?	-3%	-31
C[C@H]1C[C@@H](C)O[C@@]2(C1)C(=O)N(Cc1ccc(F)cc1)c1ccccc12	.	28%[14.2 µM]	.	.	.	.
Cc1ccc(CNC(=O)c2cc3c(=O)oc4ccc(C)cc4c3s2)cc1	10%[46.1 µM]	-5%[46.1 µM]	.	.	.	4
O=C(Cc1ccccc1)Nc1c(C(=O)N2CCN(c3ccc(F)cc3)CC2)oc2ccccc12	-24%[46.1 µM]	.	.	.	.	-21
Cc1c(C(=O)O)sc2nc(/C=C/c3ccccc3OC(F)F)[nH]c(=O)c12	-8%	3%	-17%	13µM*	1%	5
O=C(NCC1CC1)Nc1ccc(Cl)cc1	.	.	34%	65%	-8%	-95*
CCc1ccc(OCCCC(=O)Nc2ccc(N3CCOCC3)cc2)cc1	.	.	-18%	7.4µM*	-17%	-40
CCc1ccc(-n2c(SCC(=O)NC(C)CC)nc3n[nH]c(C)c3c2=N)cc1 (stereo unspecified)	-11%[46.1 µM]	.	.	.	.	?
CCCCCCCOc1ccc(OC(=O)c2ccncc2)cc1	-21%	?	.	7%	?	-64*
COC(=O)C1=NNC(C(=O)c2ccco2)C1c1ccccc1 (stereo unspecified)	-1%	-2%	16%	-14%	-8%	-17
CC(C)Cn1c(-c2ccc(C#N)cc2)nc2c1c(=O)[nH]c(=O)n2CC(C)C	?	-3%	.	10µM*	4%	0
O=C(O)CSCC(=O)Nc1ccc(C2CCCCC2)cc1	?	?	?	?	15%	-92*
CCC(=O)Nc1ccc(-c2nnc3c4ccccc4c(C)nn23)cc1	?	3%[46.1 µM]	.	.	.	-35
CCn1cc(S(=O)(=O)CC(=O)Nc2cccc(C)c2)c2ccccc21	.	.	-5%	?	-13%	-2
CCCNC(=O)COc1coc(CN2CCN(c3ccccc3F)CC2)cc1=O	.	.	2%	-9%	1%	7
CCCCCCCOc1ccc(OC(=O)c2cccnc2)cc1	-30%	-23%	.	?	?	-6
c1ccc(CCNc2nc(-c3ccccc3)cs2)cc1	.	.	.	.	.	48
Cc1ccc(C(=O)N2CCN(Cc3cc(=O)n4nc(-c5ccccc5)sc4n3)CC2)cc1	9%[46.1 µM]	.	.	.	.	-14
Cc1cc2cc(CN(C(=O)C3CC3)C3CCCC3)c3nnnn3c2cc1C	?	?	.	.	?	-22
